Bioassay records: PubChem, National Center for Advancing Translational Sciences (NCATS)
D1 potentiator: human D1 dopamine receptor positive modulation; actives 0.036% (n = 360,000); potentiation, % at 10 µM; HEK293 TREx D1 cells, calcium flux, dopamine EC20 potentiation; P21728; in the data active = potentiation above about 30%; also: 0% is about no effect
Target sequence (P21728 whole entry, looked up): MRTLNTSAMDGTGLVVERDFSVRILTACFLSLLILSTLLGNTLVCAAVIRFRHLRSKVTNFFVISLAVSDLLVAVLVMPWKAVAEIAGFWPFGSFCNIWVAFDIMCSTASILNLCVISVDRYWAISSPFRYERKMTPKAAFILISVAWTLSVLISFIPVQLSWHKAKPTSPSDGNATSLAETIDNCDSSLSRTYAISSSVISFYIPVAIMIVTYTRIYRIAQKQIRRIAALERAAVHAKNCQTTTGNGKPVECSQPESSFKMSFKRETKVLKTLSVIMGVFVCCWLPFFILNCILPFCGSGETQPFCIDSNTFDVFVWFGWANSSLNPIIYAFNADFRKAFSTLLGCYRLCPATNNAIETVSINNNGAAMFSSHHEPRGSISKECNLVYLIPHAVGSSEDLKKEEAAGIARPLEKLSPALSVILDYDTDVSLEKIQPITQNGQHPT
D3 ag: D3 dopamine receptor (human) agonism | P35462 | max activation, % | actives 0.58% (n = 410,000) | D3R DiscoveRx beta-arrestin cells, luminescence, 90 min; in the data active = max activation above about 30%; also: 0% is about no effect
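Cells at 1500/well, incubated overnight, then treated with pinned compounds (dopamine as control) for 90 min at 37 degrees C. DiscoveRx reagent added for 30 - 60 minutes at room temperature; luminescence read.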
D3 antag: antagonists of human D3 dopamine receptor; P35462; D3R cells, DiscoveRx beta-arrestin luminescence, antagonist mode; hits give low values; max response, negative = inhibition, %; actives 2.5% (n = 360,000); AID 652054; in the data active = max response below about -50%; inconclusive = no clear call, values can overlap the other calls; also: % is scaled to controls: 0 for no effect and ±100 for the full control effect
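Cells plated overnight at 1500 cells/well, then exposed to library compounds with dopamine controls for 90 minutes at 37 degrees C. DiscoveRx reagent added for 30–60 minutes at room temperature; luminescence read, quantitative HTS format.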
D1 antagonist: antagonists of human D1 dopamine receptor. actives 3.2% (n = 360,000). P21728. AID 504652. HEK293 TREx D1 cells, calcium flux, dopamine EC80; hits give low values. activity change, negative = inhibition, % at 10 µM; in the data active = activity change below about -30%; also: % is scaled to controls: 0 for no effect and ±100 for the full control effect
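Tetracycline-induced HEK293 Trex D1 cells, force-coupled to calcium, dye-loaded; compounds added and read 180 s, then EC80 dopamine added and calcium flux tracked kinetically another 180 s.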
D1 ag: human D1 receptor agonism; P21728; HEK293 T-REx D1 cells, calcium flux, agonist mode; activation, % at 2 µM; actives 1% (n = 360,000); in the data active = activation above about 30%; also: 0% is about no effect
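Tetracycline-induced HEK293 TREx D1 cells, force-coupled to calcium signalling, were dye-loaded with a no-wash calcium kit. Compound was pin-added after a 10 s baseline. Fluorescence was read kinetically at 1 cycle/s for 180 s, with calcium rises flagged as agonism.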
* hit, by the source's call; ? = inconclusive; / = no result given. Compounds with a hit are over-represented: about 6% of the library has one in this group of screens.

SMILES | D1 potentiator | D3 ag | D3 antag | D1 antagonist | D1 ag
COc1ccc(C2C(C#N)=C(N)Oc3n[nH]c(C)c32)cc1Cn1nnc2ccccc21 (configuration not stated) | -4 | -1 | -62* | 6 | 1
CCOC(=O)c1cc(CC)sc1NC(=O)c1ccc(N2C(=O)CCC2=O)cc1 | -2 | 51* | 17 | 3 | 3
O=C(O)c1cc(=O)c2c3nc4ccccc4oc-3cc(=O)c2[nH]1 | / | -3 | / | / | /
COc1ccc(NC(=O)c2cccc3c(-c4ccc(OC)cc4C)coc23)cc1 | / | 12 | 67 | / | /
Clc1cccc(CSc2ccc(-c3cccs3)nn2)c1 | -3 | -16 | / | -3 | 45*
O=C(Nc1ccccc1)c1nnn(Cc2ccccc2)c1NC(=O)C(F)(F)F | -1 | -2 | -23 | 8 | 4
CCc1ccc(NC(=O)C(CC)c2ccccc2)cc1 (configuration not stated) | 14 | 2 | 13 | 3 | 41*
Cc1cc(SCC(=O)OCC(=O)N2CCN(C(=O)c3ccco3)CC2)c(C)cc1Br | -6 | 1 | 5 | -18 | 44*
Cc1ccccc1NC(=O)c1sc2nc3n(c(=O)c2c1C)N=C(c1ccccc1)CS3 | 1 | 2 | / | -5 | -2
OC(CN1CCN(c2ccccc2F)CC1)c1ccc(F)cc1 (configuration not stated) | -12 | 36* | -8 | -17 | 12
c1ccc(Cc2nnc3sc(Nc4ccccc4)nn23)cc1 | -13 | 26 | -21 | -45* | 6
CC(C)(C)OC(=O)N1CCC(c2c(C(=O)N3CCC(c4ccccc4)C3)cnn2-c2cccc(Cl)c2)CC1 (configuration not stated) | -7 | -16 | / | -9 | 6
CC(=O)c1ccc(NC(=O)Nc2sc3nc4n(c(=O)c3c2C)CCC(C)CC4)cc1 (configuration not stated) | -2 | -6 | / | -5 | 0
CCCOc1ccc(N2C(=O)CC(N3CCN(c4nc5ccccc5s4)CC3)C2=O)cc1 (configuration not stated) | 3 | 5 | 3 | -31* | 3
O=c1[nH][nH]c(C(F)(F)F)c1C=Nc1ccc(Cl)cc1 | -1 | -15 | -22 | 4 | 0
COc1ccc(CCNCc2c(OC)ccc3ccccc23)cc1OC | -1 | -6 | -16 | -28 | 38*
N#C[C@@H]1C[C@@H]2C[C@@H]2N1C(=O)[C@@H](N)C12CC3CC(CC(O)(C3)C1)C2 | / | -24 | / | / | /
CC1=C(C(=O)N2CCN(c3ccc(Cl)cc3)CC2)C2(CCC(C)CC2)OC1=O (configuration not stated) | 6 | -7 | / | 6 | 2
CC1CCCN(CCCNS(=O)(=O)c2cc(Br)cc3c2N(C(=O)C2CC2)CC3)C1 (configuration not stated) | -6 | -20 | 6 | 6 | 0
CCN(CCCNC(=O)c1cc2c(Cl)nc3ccccc3c2s1)Cc1ccccc1 | -5 | -16 | / | -5 | 8
CC(=O)NC(c1ccco1)c1cc(Cl)c2cccnc2c1O (configuration not stated) | -7 | / | / | -11 | -1
COc1ccc(C[C@H]2CN3C(=NC[C@@H]3C(C)C)N2CCNC(=O)c2ccc(C)c(Br)c2)cc1 | -3 | -55 | -64* | 0 | 30*
CC(C)CN(c1ccccc1)S(=O)(=O)c1nnc(NC(=O)C2CCCCC2)s1 | -2 | -1 | / | -1 | 24
Cc1[nH]c2ccccc2c1/C=N/NC(=O)c1cc(C(C)(C)C)[nH]n1 | -1 | -43 | -59* | 10 | 0
CCCCN(CCCC)C(=S)[S-].CCCCN(CCCC)C(=S)[S-].[Zn+2] | / | -1 | / | / | /
SMILES | D1 potentiator | D3 ag | D3 antag | D1 antagonist | D1 ag
COc1ccc(S(=O)(=O)N(C)c2ccc(C(=O)N3CCCCC3)cc2)cc1 | -5 | 38* | 23 | -15 | 7
CCN1CCN(C(c2cccc(OC)c2)c2c(O)cc(C)n(Cc3ccco3)c2=O)CC1 (configuration not stated) | -5 | 0 | / | -2 | 1
CCC(=O)NC(c1ccc([N+](=O)[O-])cc1)c1c(O)ccc2ccccc12 (configuration not stated) | 0 | -7 | -28 | -37* | 13
COc1cc(C(C)=O)ccc1OCC(O)CN1CCN(c2c(C)cccc2C)CC1 (configuration not stated) | -3 | -16 | -23 | 1 | 7
COc1ccc(-c2cc(C(=O)N/N=C/c3cc(OC)c(OC)cc3OC)c3ccccc3n2)cc1 | / | 10 | 20 | / | /
Cc1nc(CN(C)C(=O)c2cc(COc3ccc4ncccc4c3)on2)cs1 | -2 | 5 | 35 | -37* | 16
COc1cccc(-c2nc(CS(=O)CC(=O)N3CCN(c4cccc(C(F)(F)F)c4)CC3)c(C)o2)c1 (configuration not stated) | -6 | -13 | / | 0 | 1
Cc1ccc2cc(C#N)c(N3CCCN(C(=O)C4CCCO4)CC3)nc2c1 (configuration not stated) | 3 | -1 | 0 | -44* | 2
Cc1ccc2c(=O)[nH]c(Cc3ccccc3C(=O)O)nc2c1 | 2 | 40* | 110 | 3 | 1
Cc1ccc(C)n1CCN1CCN(C(=O)c2ccco2)CC1 | 1 | 5 | -11 | -20 | 3
COc1ccc(CC(=O)Nc2cccc(-c3ccc4nnc(C)n4n3)c2)cc1 | 1 | 8 | 4 | 5 | 3
COc1ccc(-c2nc3c(C#N)c[nH]n3c2NC2CCCCC2)cc1 | -1 | -9 | / | 10 | -1
COC(=O)c1ccc(NC(=O)CSc2nc3ccc(OC)cc3[nH]2)cc1 | -4 | -15 | / | -57* | 17
COc1ccc(C(=O)Nc2ccc3c(c2)nc(CN2CCCC2)n3C)cc1 | -4 | 45* | -17 | 6 | 4
CC(=O)Nc1ccc2nc3c(=O)n(C)c(=O)n(C)c3nc2c1C | 0 | 1 | / | 2 | 0
CCCCCSc1nncc(=O)[nH]1 | -4 | -5 | 24 | 12 | 2
O=C(C1=C[C@H](c2ccccc2)C[C@H](OCCCCO)O1)N1CCOCC1 | -1 | -4 | -4 | -40* | 5
COc1cc(OC)c(NC(=O)C(Cc2ccccc2)NS(=O)(=O)c2cccc3nsnc23)cc1Cl (configuration not stated) | 4 | 0 | / | 4 | 0
COc1cccc(CNCCSc2nnnn2C)c1OCc1ccc(Cl)cc1Cl | -5 | -19 | / | -1 | 12
COc1ccc(C(=O)NCCn2cc(SCC(=O)NCCc3ccc(OC)c(OC)c3)c3ccccc32)cc1 | 0 | 5 | / | 3 | 0
O=C(CSc1nccn1Cc1ccc(Cl)cc1)Nc1ccc2c(c1)OCO2 | -4 | -10 | / | -20 | 2
Cc1cc2c(c3oc(=O)c4ccccc4c13)CN(Cc1ccc(F)cc1)CO2 | -2 | -14 | / | -2 | 3
Cc1cc(C)nc(/N=C(\N)Nc2ccc(CC(=O)OC(C)C)cc2)n1 | 3 | 16 | 10 | -50* | 24
CCN1C(=O)C(CC(=O)Nc2ccc(OC)cc2)N(CCc2ccc(OC)cc2)C1=S (configuration not stated) | -6 | 1 | -14 | -33* | 21
CN1CCN(C(=O)c2cc3sccc3n2CC(=O)c2ccccc2)CC1 | -1 | -38 | -62* | -8 | 0
O=C(Cc1csc(NC(=O)Nc2cccc(Cl)c2)n1)NCc1ccccn1 | -5 | -15 | -8 | -31* | 7
